High-throughput results from PubChem.
Vaccinia Venus = qHTS for Stage-Specific Inhibitors of Vaccinia Orthopoxvirus: Venus Reporter Primary qHTS | Vaccinia virus Venus reporter expression, fluorescence | Potency, µM (titrated, usually from 36.5 µM), without a hit: top-dose activity change, negative = inhibition, most hits filed as inhibitors | 330,000 tested, 0.46% active | AID 720580, 2013; calls by dose curve; tested in A549 cells; note: nearly all actives have a fitted effect of over 30% in size
Vaccinia mCherry = qHTS for Stage-Specific Inhibitors of Vaccinia Orthopoxvirus: mCherry Reporter Primary qHTS. Potency, µM (highest dose often 36.5 µM), for the others: top-dose activity change, negative = inhibition, actives largely listed as inhibitors. Vaccinia virus mCherry reporter infection, fluorescence. 310,000 tested, 0.63% active; calls by dose curve; tested in A549 cells; note: nearly all actives have a fitted effect of over 35% in size
AmpC inh no detg = qHTS Inhibitors of AmpC Beta-Lactamase (assay without detergent) | 330,000 tested, 0.52% active | AmpC nitrocefin hydrolysis, absorbance 480 nm, 0.0001% Triton | Potency, µM (doses to about 57.1 µM), for the others: at the top dose activity change, negative = inhibition, hits mostly inhibitors | P00811;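 note: plate controls were no compound for no effect and no enzyme for full effect; nearly all actives have a fitted effect of over 20% in size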
Target sequence (P00811 whole entry, looked up): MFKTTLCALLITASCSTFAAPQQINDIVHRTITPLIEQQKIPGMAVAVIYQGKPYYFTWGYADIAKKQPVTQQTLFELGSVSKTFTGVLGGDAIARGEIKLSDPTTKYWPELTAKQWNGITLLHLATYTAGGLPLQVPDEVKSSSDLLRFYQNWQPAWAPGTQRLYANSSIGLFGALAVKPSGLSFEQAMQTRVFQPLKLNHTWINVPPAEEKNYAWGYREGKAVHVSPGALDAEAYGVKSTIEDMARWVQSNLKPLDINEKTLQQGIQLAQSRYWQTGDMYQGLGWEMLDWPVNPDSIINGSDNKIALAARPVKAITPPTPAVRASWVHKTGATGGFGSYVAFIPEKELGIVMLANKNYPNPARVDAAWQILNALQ
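AmpC (5.3 nM in the dispensed reagent) in 20 mM phosphate pH 7.0 with 0.01% (detergent screen) or 0.0001% Triton X-100 was preincubated with compounds for 15 min at room temperature. Nitrocefin was then added from an 800 uM solution, and hydrolysis was followed at 480 nm.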
AmpC inh detg = qHTS Inhibitors of AmpC Beta-Lactamase (assay with detergent). AmpC hydrolysis of nitrocefin, absorbance 480 nm, 0.01% Triton. P00811. Potency, µM (titrated, usually from 114 µM), inactives show at the highest dose activity change, negative = inhibition, actives largely listed as inhibitors. 370,000 tested, 0.041% active. AID 485294, 2010;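 note: 0% = no-compound wells and -100% = no-enzyme wells; nearly all actives have a fitted effect of over 25% in size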
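AmpC (5.3 nM in the dispensed reagent) in 20 mM phosphate pH 7.0 with 0.01% (detergent screen) or 0.0001% Triton X-100 was preincubated with compounds for 15 min at room temperature. Nitrocefin was then added from an 800 uM solution, and hydrolysis was followed at 480 nm.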
Starred values were filed as active, the others as inactive; i = inactive; ? = inconclusive; · = no result shown; ! = not active in a repeat. This is a sample that favours compounds with a hit; in the whole collection about 1.1% have one here. Unless noted, calls come from the whole dose curve; as a rule, active = well fitted curve in the direction sought with a large enough effect; inconclusive = small, poorly fitted or top-dose-only effect, or another doubt; inactive = no such curve, though single readings can be large; an effect the other way counts as inactive or inconclusive. Unless noted, % is set by controls: 0 for no effect and ±100 for the full control effect; potency is the fitted concentration of half-maximal effect.

SMILES | Vaccinia Venus | Vaccinia mCherry | AmpC inh no detg | AmpC inh detg
CCc1ccc(NC(=O)[C@H](Cc2c[nH]c3ccccc23)NC(=O)[C@@H]2Cc3ccccc3CN2)cc1 | 12% | 5µM* | -51% | -9%
COc1ccc(Cc2nnc(N/N=C/c3ccc(O)cc3)[nH]c2=O)cc1OC | ? | 1.1µM* | -36% | -2%
C#CCOCCOCCOCCNc1nc(N2CCN(C(=O)CCCCCCCCCCNC(=O)[C@@H](CCSC)n3cc(CCO)nn3)CC2)nc(N2CCN(C(=O)CCCCCCCCCCNC(=O)[C@H]([C@@H](C)CC)n3cc(CCCCCN)nn3)CC2)n1 | 10µM* | -18% | 249% | 6%
COCC(=O)Nc1cc(C(=O)N2CCOc3ccccc3C2)cc2nc(-c3cccnc3)n(C)c12 | 5% | -3% | · | ·
Cc1cccc(N2CCN(C(=O)C(Cc3ccccc3)n3cccc3)CC2)c1C (stereo not drawn) | ? | -29% | 1µM* | ?
Cc1cccc(/C=C(\C(=O)O)c2ccc(S(=O)(=O)N3CCCC3)s2)c1 | 1% | -15% | 32µM* | ·
Cc1cc(S(=O)(=O)ON2C(=O)c3ccccc3C2=O)ccc1F | · | · | -25% | 45µM*
c1cc2c(cc1C1CCCN1)OCCCO2 (stereo not drawn) | -16% | -18% | 0.22µM* | -2%
Cc1ccccc1OCC(=O)OCC(=O)Nc1cc(S(=O)(=O)N2CCCCC2)ccc1Cl | -17% | 0% | 32µM* | ?
COc1ccc(NC(=O)C(=O)NNC(=O)C(C)Oc2ccc(Cl)cc2Cl)cc1 (stereo not drawn) | -6% | -5% | 32µM* | -9%
CCOC(=O)c1c(-c2ccc(C)o2)csc1NC(=O)CSc1nnc(C)s1 | -4% | -7% | 22% | -17%
O=C(C=Cc1ccco1)c1ccc([N+](=O)[O-])cc1 | -4% | -11% | · | ·
Cc1cc(C)n(-c2ccc(C(=O)N3CCc4c(cnc(C)c4CNC(=O)c4ccccc4F)C3)cc2)n1 | -6% | -14% | · | ·
CCOc1ccc2ccccc2c1C(=O)N[C@@H]1C(=O)N2[C@@H]1SC(C)(C)[C@@H]2C(=O)O | -19% | i | 5.6µM*! | 5µM*
C=C1C(=O)C2=CC1CCC(=O)C1(C)CCC(OC(C)=O)C(C)(C)C1CC2O (stereo not drawn) | 4µM* | 2.5µM* | · | ·
Cc1cccc(S(=O)(=O)NNC(=O)c2cc(-c3ccc(F)cc3)nc3ccccc23)c1 | · | · | -42% | -11%
COc1ccc2c(c1)C1(Nc3ccccc3-c3nc4ccccc4n31)C(=O)N2C (stereo not drawn) | -23% | · | -27% | -3%
Cc1onc(-c2ccccc2)c1C(=O)Nc1cccc(C#N)c1 | -7% | 19% | 11µM* | 3%
CC(=O)Nc1ccccc1-c1nc(CNC(=O)c2cccc(-n3cccn3)c2)c(C)o1 | -5% | -10% | · | ·
C=C1C(=O)O[C@H]2C[C@@H](C)[C@@H]3C=CC(=O)[C@@]3(C)C[C@H]12 | ? | ? | 32% | -1%
CCCS(=O)(=O)NCc1c(C)ncc2c1CCN(C(=O)c1cccc(-c3ccccc3F)c1)C2 | 17% | -3% | · | ·
O=C(Nc1ccc(Cl)cc1)C1C2CCC3C(CCC21)C3(Cl)Cl (stereo not drawn) | -9% | -12% | -49% | -8%
COc1c(-c2coc3cc4c(cc3c2=O)CC(O)C(C)(C)O4)ccc2c1C=CC(C)(C)O2 (stereo not drawn) | 11µM* | 11µM* | · | ·
N#CC1(C#N)CC(C=O)=C(N)C1(C#N)CC(=O)C12CC3CC(CC(C3)C1)C2 (stereo not drawn) | -2% | i | 16µM* | -10%
O=C1C=C(Nc2ccccc2O)c2ccccc2C1=O | ? | 5µM* | -21% | ?
SMILES | Vaccinia Venus | Vaccinia mCherry | AmpC inh no detg | AmpC inh detg
Cc1c(C(=O)NCC2(N3CCOCC3)CCCCC2)cnn1-c1nccc(-c2ccccc2F)n1 | -3% | -19% | · | ·
CC(=O)Nc1ccc(Nc2nc(-c3sc(NC(C)=O)nc3C)cs2)cc1 | -20% | -24% | 1.8µM* | -5%
O=C1[C@H](Cc2ccccc2)NC/C=C\C[C@H](c2ccc(Cl)cc2)N1Cc1ccc(Cl)cc1 | -21% | -3% | · | ·
O=C(COC(=O)CCN1C(=O)/C(=C\C=C\c2ccccc2)SC1=S)Nc1ccc(Br)cc1 | -1% | -26% | 18µM* | 3%
C/C(=N/NC(=O)c1cnccn1)c1ccncc1 | 9% | 6% | -13% | -3%
COc1ccc(C2=C(C)C(=NCCCN3CCN(c4cc(Cl)ccc4C)CC3)NS2(=O)=O)cc1 | ? | ? | · | -14%
CC(C)NC(=O)c1cn(C2CCCN(C(=O)c3cc4ccccc4oc3=O)C2)nn1 (stereo not drawn) | -13% | -8% | · | ·
